Test results: PubChem BioAssay (NCI)
About 79,000 compounds went through this panel and 15% of them were active in at least one assay; those are over-represented in the sample as a whole. A number with no mark means an inactive call. The source made the active and inactive calls. Rule as the data show it: active = growth inhibition above about 70%; inactive = the rest.

How the values were obtained:
[1] = NCI Yeast Anticancer Drug Screen. Data for the rad52 strain (AID 147);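 also: 0% = growth of vehicle-treated control cultures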; settings: S. cerevisiae rad52 mutant growth inhibition, hits give high values
Outline: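 Screen used a yeast mutant impaired in DNA repair. After compound exposure, growth was measured. Values reflect inhibition compared with vehicle-treated cells.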

[2] = NCI Yeast Anticancer Drug Screen. Data for the wt1 strain (AID 149);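 also: 0% = growth of vehicle-treated wt1 cultures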; settings: S. cerevisiae wt1 strain (SPY 50644) growth inhibition, hits give high values
Outline: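 wt1 yeast, compound-treated; % growth inhibition vs vehicle control.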

[3] = NCI Yeast Anticancer Drug Screen. Data for the rad50EPP+ strain (AID 151);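 also: 0% = growth of vehicle-treated control cultures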; settings: S. cerevisiae rad50 mutant strain, hits give high values
Outline: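 Exposing the rad50EPP+ strain to each compound, growth was compared with vehicle-only cultures to give inhibition.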

[4] = NCI Yeast Anticancer Drug Screen. Data for the mgt1 strain (AID 153); settings: S. cerevisiae mgt1 mutant growth inhibition, hits give high values
Outline: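 Genetically defined yeast (mgt1) treated with compound; inhibition of growth expressed against vehicle-treated controls.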

[5] = NCI Yeast Anticancer Drug Screen. Data for the rad50 strain (AID 155);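 also: 0% = growth of vehicle-only cultures of the same strain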; settings: S. cerevisiae rad50 strain growth inhibition, hits give high values
Outline: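 Genetically altered yeast (DNA repair pathway); compound treatment; growth inhibition vs vehicle ctrl.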

[6] = NCI Yeast Anticancer Drug Screen. Data for the mec2-1 strain (AID 157); settings: S. cerevisiae mec2-1 strain, hits give high values
Outline: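 Readout is yeast growth inhibition, normalised to vehicle-treated controls, in the mec2-1 strain exposed to compound.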

[7] = NCI Yeast Anticancer Drug Screen. Data for the rad14 strain (AID 159);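 also: 0% = growth of vehicle-treated control cultures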; settings: S. cerevisiae rad14 strain growth inhibition, hits give high values
Outline: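 Test compounds were applied to a repair-deficient yeast strain. Its growth was then compared with that of cultures given vehicle alone, and inhibition was expressed relative to those controls.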

[8] = NCI Yeast Anticancer Drug Screen. Data for the sgs1 mgt1 strain (AID 161);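 also: 0% = growth of cultures given vehicle only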; settings: S. cerevisiae sgs1 mgt1 strain, hits give high values
Outline: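 Yeast cells carrying a defined DNA-repair defect were exposed to test compounds. Growth inhibition was measured relative to vehicle-treated controls.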

[9] = NCI Yeast Anticancer Drug Screen. Data for the CLN2oe strain (AID 163);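 also: 0% = growth of vehicle-only control cultures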; settings: S. cerevisiae CLN2oe strain, hits give high values
Outline: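 Values reflect how much compound exposure reduced yeast growth, referenced to vehicle-exposed cells. Assay organism is a strain with a defined genetic change affecting cell-cycle control.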

[10] = NCI Yeast Anticancer Drug Screen. Data for the cln2 rad14 strain (AID 165);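 also: 0% = growth equal to vehicle treated cultures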; settings: S. cerevisiae cln2 rad14 strain, hits give high values
Outline: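 Relative to vehicle controls, growth inhibition of compound-treated cln2 rad14 yeast was recorded.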

[11] = NCI Yeast Anticancer Drug Screen. Data for the bub3 strain (AID 167); settings: S. cerevisiae bub3 mutant strain, hits give high values
Outline: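 Yeast carrying a defined mutation is treated with each compound, and growth is compared with that of vehicle-exposed cells to give inhibition.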

[12] = NCI Yeast Anticancer Drug Screen. Data for the mlh1 strain (AID 171);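 also: 0% = growth of vehicle-treated control cultures of the same strain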; settings: S. cerevisiae mlh1 strain growth inhibition, hits give high values
Outline: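 Steps: expose the defined-mutant yeast strain to compound; expose a parallel culture to vehicle; measure growth; express compound effect as inhibition relative to the vehicle culture.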

[13] = NCI Yeast Anticancer Drug Screen. Data for the sgs1 strain (AID 173);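 also: 0% = growth of vehicle-only control cultures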; settings: S. cerevisiae sgs1 mutant, hits give high values
Outline: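 Treat defined-mutant yeast with compound; measure growth; calculate inhibition relative to vehicle-treated cells.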

[14] = NCI Yeast Anticancer Drug Screen. Data for the mlh1 rad18 strain (AID 175); settings: S. cerevisiae mlh1 rad18 strain growth inhibition, hits give high values
Outline: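 Test agents were incubated with a yeast strain of defined genotype (DNA damage repair defect). Inhibition of growth was derived by comparison with vehicle-exposed cultures.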

[15] = NCI Yeast Anticancer Drug Screen. Data for the rad18 strain (AID 177); settings: S. cerevisiae rad18 mutant growth inhibition, hits give high values
Outline: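 A genetically defined yeast mutant impaired in DNA damage repair was treated with test compounds, then its growth was measured against cultures receiving vehicle alone.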

[16] = NCI Yeast Anticancer Drug Screen. Data for the wt2 strain (AID 169);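 also: 0% = growth of vehicle-treated yeast cultures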; settings: S. cerevisiae wt2 strain growth inhibition, hits give high values
Outline: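 Values express reduction in yeast growth under compound treatment, referenced to vehicle-treated cells.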

[17] = at 5.0 µM (retest, dose inferred, filed as 0.5)
[18] = at 50.0 µM (retest, dose inferred, filed as 5.0)

CSc1nc(-c2ccccc2)nc(=[N+]2CCOCC2)s1
growth inhibition ([1]; at 1.2 µM): 17%
growth inhibition ([1]; at 3.7 µM): 52%
growth inhibition ([1]; at 11.0 µM): 83% (active)
growth inhibition ([1]; at 33.0 µM): 97% (active)
growth inhibition ([1]; at 100.0 µM): 98% (active)
growth inhibition ([2]; at 1.2 µM): 5%
growth inhibition ([2]; at 3.7 µM): 11%
growth inhibition ([2]; at 11.0 µM): 23%
growth inhibition ([2]; at 33.0 µM): 56%
growth inhibition ([2]; at 100.0 µM): 93% (active)
growth inhibition ([3]; at 1.2 µM): 27%
growth inhibition ([3]; at 3.7 µM): 56%
growth inhibition ([3]; at 11.0 µM): 77% (active)
growth inhibition ([3]; at 33.0 µM): 89% (active)
growth inhibition ([3]; at 100.0 µM): 93% (active)
growth inhibition ([4]; at 1.2 µM): 3%
growth inhibition ([4]; at 3.7 µM): 11%
growth inhibition ([4]; at 11.0 µM): 31%
growth inhibition ([4]; at 33.0 µM): 87% (active)
growth inhibition ([4]; at 100.0 µM): 98% (active)
growth inhibition ([5]; at 1.2 µM): 13%
growth inhibition ([5]; at 3.7 µM): 37%
growth inhibition [5, 17]: 74% (active)
growth inhibition ([5]; at 11.0 µM): 79% (active)
growth inhibition ([5]; at 33.0 µM): 94% (active)
growth inhibition [5, 18]: 74% (active)
growth inhibition ([5]; at 50.0 µM): 88.8% (active)
growth inhibition ([5]; at 100.0 µM): 98% (active)
growth inhibition ([6]; at 1.2 µM): 1%
growth inhibition ([6]; at 3.7 µM): 8%
growth inhibition [6, 17]: 18%
growth inhibition ([6]; at 11.0 µM): 32%
growth inhibition ([6]; at 33.0 µM): 73% (active)
growth inhibition [6, 18]: 18%
growth inhibition ([6]; at 50.0 µM): 73.5% (active)
growth inhibition ([6]; at 100.0 µM): 98% (active)
growth inhibition ([7]; at 1.2 µM): 4%
growth inhibition ([7]; at 3.7 µM): 9%
growth inhibition ([7]; at 11.0 µM): 25%
growth inhibition ([7]; at 33.0 µM): 78% (active)
growth inhibition ([7]; at 100.0 µM): 99% (active)
growth inhibition [8, 17]: 44%
growth inhibition [8, 18]: 44%
growth inhibition ([8]; at 50.0 µM): 86.4% (active)
growth inhibition ([9]; at 1.2 µM): -4%
growth inhibition ([9]; at 3.7 µM): 6%
growth inhibition ([9]; at 11.0 µM): 21%
growth inhibition ([9]; at 33.0 µM): 77% (active)
growth inhibition ([9]; at 100.0 µM): 96% (active)
growth inhibition [10, 17]: 14%
growth inhibition [10, 18]: 14%
growth inhibition ([10]; at 50.0 µM): 64.1%
growth inhibition ([11]; at 1.2 µM): -8%
growth inhibition ([11]; at 3.7 µM): -3%
growth inhibition [11, 17]: 21%
growth inhibition ([11]; at 11.0 µM): 32%
growth inhibition ([11]; at 33.0 µM): 82% (active)
growth inhibition [11, 18]: 21%
growth inhibition ([11]; at 50.0 µM): 81.6% (active)
growth inhibition ([11]; at 100.0 µM): 96% (active)
growth inhibition ([12]; at 1.2 µM): -1%
growth inhibition ([12]; at 3.7 µM): 10%
growth inhibition ([12]; at 11.0 µM): 35%
growth inhibition ([12]; at 33.0 µM): 76% (active)
growth inhibition ([12]; at 100.0 µM): 98% (active)
growth inhibition ([13]; at 1.2 µM): 10%
growth inhibition ([13]; at 3.7 µM): 31%
growth inhibition ([13]; at 11.0 µM): 72% (active)
growth inhibition ([13]; at 33.0 µM): 94% (active)
growth inhibition ([13]; at 100.0 µM): 98% (active)
growth inhibition [14, 17]: 35%
growth inhibition [14, 18]: 35%
growth inhibition ([14]; at 50.0 µM): 82.2% (active)
growth inhibition ([15]; at 1.2 µM): 16%
growth inhibition ([15]; at 3.7 µM): 50%
growth inhibition ([15]; at 11.0 µM): 86% (active)
growth inhibition ([15]; at 33.0 µM): 94% (active)
growth inhibition ([15]; at 100.0 µM): 98% (active)

CC(=O)Oc1ccc2c(c1)Cc1cc(N3C(=O)C=CC3=O)ccc1-2
growth inhibition ([1]; at 1.2 µM): 10%
growth inhibition ([1]; at 3.7 µM): 29%
growth inhibition ([1]; at 11.0 µM): 73% (active)
growth inhibition ([1]; at 33.0 µM): 96% (active)
growth inhibition ([1]; at 100.0 µM): 95% (active)
growth inhibition ([2]; at 1.2 µM): 1%
growth inhibition ([2]; at 3.7 µM): 12%
growth inhibition ([2]; at 11.0 µM): 35%
growth inhibition ([2]; at 33.0 µM): 93% (active)
growth inhibition ([2]; at 100.0 µM): 97% (active)
growth inhibition ([3]; at 1.2 µM): 81% (active)
growth inhibition ([3]; at 3.7 µM): 96% (active)
growth inhibition ([3]; at 11.0 µM): 98% (active)
growth inhibition ([3]; at 33.0 µM): 97% (active)
growth inhibition ([3]; at 100.0 µM): 92% (active)
growth inhibition ([4]; at 1.2 µM): 7%
growth inhibition ([4]; at 3.7 µM): 19%
growth inhibition ([4]; at 11.0 µM): 58%
growth inhibition ([4]; at 33.0 µM): 98% (active)
growth inhibition ([4]; at 100.0 µM): 95% (active)
growth inhibition ([5]; at 1.2 µM): 7%
growth inhibition ([5]; at 3.7 µM): 32%
growth inhibition [5, 17]: 27%
growth inhibition ([5]; at 11.0 µM): 83% (active)
growth inhibition ([5]; at 33.0 µM): 96% (active)
growth inhibition [5, 18]: 99% (active)
growth inhibition ([5]; at 50.0 µM): 46.1%
growth inhibition ([5]; at 100.0 µM): 93% (active)
growth inhibition ([6]; at 1.2 µM): 15%
growth inhibition ([6]; at 3.7 µM): 30%
growth inhibition [6, 17]: 44%
growth inhibition ([6]; at 11.0 µM): 72% (active)
growth inhibition ([6]; at 33.0 µM): 97% (active)
growth inhibition [6, 18]: 99% (active)
growth inhibition ([6]; at 50.0 µM): 47.7%
growth inhibition ([6]; at 100.0 µM): 97% (active)
growth inhibition ([7]; at 1.2 µM): 10%
growth inhibition ([7]; at 3.7 µM): 25%
growth inhibition ([7]; at 11.0 µM): 61%
growth inhibition ([7]; at 33.0 µM): 98% (active)
growth inhibition ([7]; at 100.0 µM): 97% (active)
growth inhibition [8, 17]: 17%
growth inhibition [8, 18]: 99% (active)
growth inhibition ([8]; at 50.0 µM): 58.2%
growth inhibition ([9]; at 1.2 µM): 1%
growth inhibition ([9]; at 3.7 µM): 12%
growth inhibition ([9]; at 11.0 µM): 35%
growth inhibition ([9]; at 33.0 µM): 92% (active)
growth inhibition ([9]; at 100.0 µM): 96% (active)
growth inhibition [10, 17]: 7%
growth inhibition [10, 18]: 98% (active)
growth inhibition ([10]; at 50.0 µM): 24.2%
growth inhibition ([11]; at 1.2 µM): -9%
growth inhibition ([11]; at 3.7 µM): 1%
growth inhibition [11, 17]: 8%
growth inhibition ([11]; at 11.0 µM): 37%
growth inhibition ([11]; at 33.0 µM): 94% (active)
growth inhibition [11, 18]: 98% (active)
growth inhibition ([11]; at 50.0 µM): 48.6%
growth inhibition ([11]; at 100.0 µM): 97% (active)
growth inhibition ([16]; at 1.2 µM): 1%
growth inhibition ([16]; at 3.7 µM): 15%
growth inhibition ([16]; at 11.0 µM): 46%
growth inhibition ([16]; at 33.0 µM): 98% (active)
growth inhibition ([16]; at 100.0 µM): 96% (active)
growth inhibition ([13]; at 1.2 µM): 16%
growth inhibition ([13]; at 3.7 µM): 33%
growth inhibition ([13]; at 11.0 µM): 79% (active)
growth inhibition ([13]; at 33.0 µM): 98% (active)
growth inhibition ([13]; at 100.0 µM): 97% (active)
growth inhibition [14, 17]: 67%
growth inhibition [14, 18]: 98% (active)
growth inhibition ([14]; at 50.0 µM): 40.6%
growth inhibition ([15]; at 1.2 µM): 10%
growth inhibition ([15]; at 3.7 µM): 30%
growth inhibition ([15]; at 11.0 µM): 85% (active)
growth inhibition ([15]; at 33.0 µM): 96% (active)
growth inhibition ([15]; at 100.0 µM): 95% (active)
